Screening data (PubChem BioAssay)
A selection: hits, their analogues and other compounds. The true share with any hit is near 7.9%.
FMDV inh: High Throughput Screening for Foot and Mouth Disease Virus Antivirals; FMDV antiviral cell-based qHTS; Potency, µM (doses to about 57.9 µM), for inactives: top-dose activity change, negative = inhibition, hits mostly inhibitors; hit rate 1.2% among 410,000; calls by dose curve; tested in HEK293T cells; note: read-out not given here; potency is the fitted concentration of half-maximal effect; nearly all actives have a fitted effect of over 45% in size
HCMV inh: qHTS Assay for inhibitors of the human cytomegalovirus (HCMV) | hit rate 4.5% among 410,000 | AID 1259415, 2018 | activity change, negative = inhibition, % at 57.5 µM | HFF cells, HCMV-luciferase reporter, 72 h; hits give low values; in the data active = activity change below about -60%; inconclusive = no clear call, values can overlap the other calls; inactive = above about -39%
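Human foreskin fibroblasts infected with luciferase-reporter HCMV at MOI 1 PFU/cell, compounds at two doses. Luciferase measured 72 h post infection; normalized to buffer-only basal and Salinomycin (10uM) controls.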
Lassa entry inh: qHTS for Inhibitors of binding or entry into cells for Lassa Virus | Lassa virus pseudotype entry inhibition, cell reporter | AID 540256, 2011 | Potency, µM (doses to about 37.9 µM), without a hit: top-dose activity change, negative = inhibition, actives largely listed as inhibitors | hit rate 1.2% among 300,000; calls by dose curve; tested in HEK293 cells; note: potency is the fitted concentration of half-maximal effect; nearly all actives have a fitted effect of over 50% in size
HCV inhibitor: qHTS Assay for Inhibitors of Hepatitis C Virus (HCV); hit rate 3.4% among 340,000; Potency, µM (top dose mostly 41.8 µM), for inactives: top-dose activity change, negative = inhibition, actives largely listed as inhibitors; AID 651820, 2012; Huh7.5.1 HCVcc-Cre infection, luciferase reporter, 44 h; active = well fitted inhibition curve with a large enough effect; inconclusive = small, poorly fitted or top-dose-only effect, or another doubt; inactive = no such curve, though single readings can be large or run the other way; note: potency is the fitted concentration of half-maximal effect
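Antiviral activity was scored by luciferase reporter output from cells infected with HCVcc-Cre (~0.5 moi) in presence of compound, 44 h infection period, cells seeded 1,000/well 4 h prior.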
MARV entry inh: qHTS for inhibitors of binding or entry into cells for Marburg Virus | hit rate 1.8% among 300,000 | Marburg virus pseudotyped entry inhibition, cell reporter | AID 540276, 2011 | Potency, µM (doses to about 37.8 µM), without a hit: top-dose activity change, negative = inhibition, hits mostly inhibitors; calls by dose curve; tested in HEK293 cells; note: potency is the fitted concentration of half-maximal effect
* hit, by the source's call; [ ] = remark or other dose. % is set by controls: 0 for no effect and ±100 for the full control effect.

For CC(C)n1cc(/C=C/c2cc[n+](C)cc2)c2ccccc21 the results were FMDV inh inconclusive, HCMV inh -95*, Lassa entry inh inconclusive, HCV inhibitor 32µM* and MARV entry inh 2.5µM*.
For CCOc1ccc(-n2c(SCC(=O)Nc3cc(C)on3)nc3c([nH]c4ccccc43)c2=O)cc1 the results were FMDV inh -16%, HCMV inh -35, Lassa entry inh -18%[46.1 µM] and HCV inhibitor 22µM*.
COc1cc(Nc2cc3c(cn2)cc(-c2cccnc2)n3C)cc(C(F)(F)F)c1 was read as HCMV inh 0.
Screening COCCn1c(-c2ccccc2)c(C)n2c3c(=O)n(C)c(=O)n(C)c3nc12 returned FMDV inh 3.2µM*, HCMV inh -34, Lassa entry inh -27%[46.1 µM] and MARV entry inh inconclusive.
For COc1cc(C(=O)Nc2cccc(-c3nnc(-c4ccco4)o3)c2)ccc1OC(C)=O the results were FMDV inh inconclusive, HCMV inh -18, Lassa entry inh inconclusive, HCV inhibitor inconclusive and MARV entry inh inconclusive.
Screening Cc1ccc(-c2csc3nc(-c4ccncc4)[nH]c(=O)c23)cc1 returned FMDV inh -26%, HCMV inh 20 and HCV inhibitor 5.6µM*.
For COc1cc(Cl)c(C)cc1NC(=O)Cc1ccc(OC)c(OC)c1 the results were FMDV inh inconclusive, HCMV inh -34, Lassa entry inh -15%, HCV inhibitor inconclusive and MARV entry inh -11%[46.1 µM].
Screening Cc1cc(OCC(=O)Nc2ccncc2)cc(C)c1Cl returned FMDV inh 8%, HCMV inh -64* and HCV inhibitor 13µM*.
O=C(CSCc1ccc(Cl)cc1)Nc1cc([N+](=O)[O-])ccc1O was read as FMDV inh -10%, HCMV inh -36, Lassa entry inh inconclusive, HCV inhibitor 2.2µM* and MARV entry inh inconclusive.
`COc1ccc(-c2cn(Cc3cccc(OC)c3)nn2)cc1` gave FMDV inh 63%, HCMV inh 35 and HCV inhibitor inconclusive.
For O=C(Nc1ccc2c(c1)CCC2)c1ccc(F)c(S(=O)(=O)N2CCOCC2)c1 the results were FMDV inh -26%, HCMV inh inconclusive, Lassa entry inh inconclusive, HCV inhibitor 16µM* and MARV entry inh inconclusive.
`COCC(=O)N1[C@@H]2c3cccc(=O)n3C[C@@H]2[C@@H](CO)[C@@H]1C(=O)NCc1ccccc1F` gave HCMV inh 0.
Screening Cn1c(Cc2ccccc2)nc2cnc(Nc3cccc(C(F)(F)F)c3)cc21 returned HCMV inh 14.
Screening Cc1ccc(C(=O)Nc2ccc3c(c2)CCC3)cc1S(=O)(=O)N1CCOCC1 returned FMDV inh 23%, HCMV inh -62*, Lassa entry inh 13%[46.1 µM], HCV inhibitor inconclusive and MARV entry inh inconclusive.
`CC(C)c1nc2ccc(C(=O)Nc3ccccc3F)cc2o1` gave FMDV inh inconclusive, HCMV inh -63* and Lassa entry inh 15%[46.1 µM].
For Cc1ccc(C)c(CSc2nc3ncccc3[nH]2)c1 the results were FMDV inh -8%, HCMV inh inconclusive and Lassa entry inh 7%[46.1 µM].
CCOc1cc(NC(=S)NCC2CCCO2)c(OCC)cc1NC(=O)c1ccc(C)cc1 (stereo not drawn) was read as FMDV inh -7%, HCMV inh 51, Lassa entry inh -3%, HCV inhibitor inconclusive and MARV entry inh -1%.
`Cc1nn2c(NC(C)C)c3c(nc2c1-c1ccccc1)CCC3` gave FMDV inh -24%, HCMV inh -24, Lassa entry inh inconclusive, HCV inhibitor -28% and MARV entry inh inconclusive.
COc1cc(/C=N/NC(=O)CN2CCCCC2)ccc1OCc1ccc(Br)cc1 was read as FMDV inh -3%, HCMV inh -14, Lassa entry inh inconclusive, HCV inhibitor 10µM* and MARV entry inh inconclusive.
